Screening data: PubChem, National Center for Advancing Translational Sciences (NCATS)
An excerpt weighted towards active compounds, which were near 15% of everything screened.
VP16 counter: Gal4-VP16 reporter inhibition counter-screen | Drosophila S2 Gal4-VP16 UAS-luciferase, luminescence, 20 h | Potency, µM (titrated, usually from 53.6 µM), for the others: at the top dose activity, negative = inhibition, usual class: inhibitors | 3.5% of 310,000 active | AID 2546;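 further: Gal4-VP16 expression switched on by copper sulfate through the metallothionein promoter; nearly all actives have a fitted effect of over 50% in size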
DT40 TDP1 CPT: growth inhibition of DT40 Tdp1-/-;hTDP1 cells with camptothecin (screen for TDP1 inhibitors) | chicken DT40 Tdp1-/-;hTDP1 cells + 20 nM CPT, ATP luminescence, 48 h | Potency, µM (series often up to 46.2 µM), for the others: at the top dose activity change, negative = growth inhibition, actives largely listed as inhibitors | 12% of 420,000 active | AID 686979; further: nearly all actives have a fitted effect of over 55% in size
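Chicken DT40 Tdp1-/- cells stably complemented with human TDP1 were seeded at 400 cells/well in medium containing 20 nM camptothecin, exposed to pin-transferred compounds, and grown at 37 °C for at least 48 hr. Viability was read as ATP luminescence.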
ELG1 repair inh: inhibitors of ELG1-dependent DNA repair in HEK293T cells; HEK293T ELG1-luciferase reporter, luminescence, 16 h; DNA damage induced by 5-fluorouridine; Potency, µM (series often up to 46.1 µM), for inactives: at the top dose activity change, negative = inhibition, usual class: inhibitors; 2.3% of 330,000 active; AID 504467; further: nearly all actives have a fitted effect of over 55% in size
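Cells (2,000 per well) received 5-fluorouridine plus test compound or DMSO and were incubated 16 hr at 37 °C, 5% CO2. Luciferase activity was read by luminescence 30 min after ONE-Glo addition; signal suppression marked inhibition of damage-induced ELG1 function.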
DT40 TDP1 no CPT: qHTS for Inhibitors of human tyrosyl-DNA phosphodiesterase 1 (TDP1): qHTS in cells in absence of CPT; DT40 Tdp1-/- hTDP1 cells, no CPT, ATP luminescence, 48 h; Potency, µM (series often up to 46.2 µM), for inactives: at the highest dose activity change, negative = growth inhibition, actives largely listed as inhibitors; 15% of 420,000 active; further: nearly all actives have a fitted effect of over 55% in size
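Chicken DT40 Tdp1-/- cells stably complemented with human TDP1 were seeded at 400 cells/well with DMSO in place of 20 nM camptothecin. After compound pinning, cells grew at least 48 hr at 37 °C; viability read by CellTiter-Glo luminescence.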
RORgamma inh: blocks mouse ROR gamma transcriptional activity | P51450 | Drosophila S2 Gal4-RORgamma UAS-luciferase reporter, 20 h | Potency, µM (series often up to 53.6 µM), for inactives: at the highest dose activity change, negative = inhibition, actives largely listed as inhibitors | 5.4% of 310,000 active; further: nearly all actives have a fitted effect of over 60% in size
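A Gal4/UAS one-hybrid system in insect cells: metallothionein-promoter Gal4–ROR gamma fusion plus Photinus luciferase reporter. Copper sulfate 700 uM final, 20 hr ambient incubation, luminescent detection after 10 min with reagent.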
ALOX12 inh: inhibitors of human 12S-lipoxygenase ALOX12; P18054; purified 12hLO, xylenol orange hydroperoxide absorbance; Potency, µM (titrated, usually from 108 µM), inactives show at the top dose activity change, negative = inhibition, most hits filed as inhibitors; 1.1% of 580,000 active
Target sequence (P18054 whole entry, looked up): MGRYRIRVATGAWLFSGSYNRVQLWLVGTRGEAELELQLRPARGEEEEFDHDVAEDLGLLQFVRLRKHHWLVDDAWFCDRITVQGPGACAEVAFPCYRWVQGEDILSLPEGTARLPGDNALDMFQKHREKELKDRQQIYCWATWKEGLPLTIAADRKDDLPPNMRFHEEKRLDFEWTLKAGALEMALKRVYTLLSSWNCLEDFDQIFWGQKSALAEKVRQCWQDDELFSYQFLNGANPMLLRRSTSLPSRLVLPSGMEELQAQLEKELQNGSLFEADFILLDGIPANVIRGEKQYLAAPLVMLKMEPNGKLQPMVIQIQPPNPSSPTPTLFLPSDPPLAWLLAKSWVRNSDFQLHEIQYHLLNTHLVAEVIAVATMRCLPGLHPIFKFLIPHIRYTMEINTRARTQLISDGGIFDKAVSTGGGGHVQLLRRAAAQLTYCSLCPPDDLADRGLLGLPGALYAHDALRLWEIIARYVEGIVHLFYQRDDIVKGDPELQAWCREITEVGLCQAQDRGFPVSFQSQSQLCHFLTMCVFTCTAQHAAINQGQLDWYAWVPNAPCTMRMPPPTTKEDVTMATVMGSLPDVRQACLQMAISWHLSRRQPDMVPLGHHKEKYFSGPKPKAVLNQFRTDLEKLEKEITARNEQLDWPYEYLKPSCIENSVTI
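Purified human 12hLO at 150 nM in 25 mM Hepes, 0.01% Triton X-100, pH 7.0, preincubated 15 min at room temperature with compound. Reaction started with 40 uM arachidonic acid, 30 min at room temperature. Hydroperoxide measured by Fe-xylenol orange, 573/405 nm absorbance ratio.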
* marks the source's active call; other numbers are inactive results; ! = not active in a repeat; [ ] = another dose, or the depositor's remark. The call rests on the fitted dose curve; in most records, active means well fitted curve in the direction sought with a large enough effect; inconclusive means small, poorly fitted or top-dose-only effect, or another doubt; inactive means no such curve, though single readings can be large; an effect the other way counts as inactive or inconclusive. On the % scale 0 is the no-effect control and ±100 the full control effect; potency means the concentration at half of the fitted maximal effect.

COc1ccc(C(=O)N2CCCC(c3nc(-c4cc(OC)c(OC)c(OC)c4)no3)C2)cc1 (stereo not drawn) was read as VP16 counter 11%, DT40 TDP1 CPT 21µM*, ELG1 repair inh 7.3µM*, DT40 TDP1 no CPT inconclusive, RORgamma inh 7% and ALOX12 inh 16%.
Screening COc1ccc(OC)c(NC(=O)c2nc(SCc3ccccc3F)ncc2Cl)c1 returned DT40 TDP1 CPT 10µM*!, DT40 TDP1 no CPT 14µM*! and ALOX12 inh -9%.
Screening CN(C)CCNC(=O)c1ccccc1 returned VP16 counter -12%, DT40 TDP1 CPT -13%, ELG1 repair inh 4%, DT40 TDP1 no CPT -10%, RORgamma inh -10% and ALOX12 inh 0%.
Screening COc1ccc2c(c1)O/C(=C\c1sccc1C)C2=O returned VP16 counter 3%, DT40 TDP1 CPT inconclusive, ELG1 repair inh inconclusive, DT40 TDP1 no CPT 18µM*, RORgamma inh 17% and ALOX12 inh inconclusive.
Screening Cc1ccc(-c2cc(C(=O)NCC3CCCO3)c3ccccc3n2)cc1C (stereo not drawn) returned VP16 counter -8%, DT40 TDP1 CPT 11%, ELG1 repair inh inconclusive, DT40 TDP1 no CPT 5%, RORgamma inh -2% and ALOX12 inh 0%.
Screening COc1ccc(-n2ncc3c(NCc4cccs4)ncnc32)cc1 returned VP16 counter -16%, DT40 TDP1 CPT -17%, ELG1 repair inh inconclusive, DT40 TDP1 no CPT -23%, RORgamma inh -7% and ALOX12 inh inconclusive.
`CCC(C)Cc1c(C)sc2nc(CNc3ccc(OC)cc3)[nH]c(=O)c12` (stereo not drawn) gave ALOX12 inh 2%.
For Fc1cccc(-c2cnc([C@@H]3COCCN3C3CCCCC3)[nH]2)c1 the results were ALOX12 inh 21%[176 µM].
CC(C)(C)C(=O)[C@@H]1[C@@H]2C(=O)N(Cc3ccccc3)C(=O)[C@@H]2[C@H]2c3ccccc3C=CN12 was read as VP16 counter inconclusive, ELG1 repair inh -12% and RORgamma inh 11µM*.
Screening O=C(NCc1cccnc1)c1ccc(/C=C/c2ccc3ccccc3n2)cc1 returned ALOX12 inh 20%.
For CNC(=S)/N=C/NOCc1ccc(Cl)cc1Cl the results were VP16 counter -11%, DT40 TDP1 CPT inconclusive, ELG1 repair inh 12µM*, DT40 TDP1 no CPT 21µM*, RORgamma inh -24% and ALOX12 inh inconclusive.
COc1ccc(CNC(=O)C2CCCN(S(=O)(=O)c3cccc4nsnc34)C2)cc1 (stereo not drawn) was read as VP16 counter 17%, DT40 TDP1 CPT -11%, ELG1 repair inh -2%, DT40 TDP1 no CPT 23µM*, RORgamma inh 32% and ALOX12 inh -25%.
Screening Cc1cc(C(=O)Nc2ccccc2C(C)C)c2ccccc2n1 returned ALOX12 inh 3%.
For COc1ccc(-c2cc(C(=O)N(C)C)c3ccccc3n2)cc1 the results were ALOX12 inh 1%.
Screening N#Cc1nc(Cc2cccc3ccccc23)oc1N1CCCC1 returned ALOX12 inh -32%.
For O=C(Nc1nc2ccccc2[nH]1)c1ccccc1[N+](=O)[O-] the results were VP16 counter 22µM*, DT40 TDP1 CPT 4%, ELG1 repair inh inconclusive, DT40 TDP1 no CPT -1%, RORgamma inh 8.9µM* and ALOX12 inh 0%.
For Cc1nc(C(=O)Nc2cc(F)cc(Cl)c2)sc1C1(C)CC(c2ccccc2)=NO1 (stereo not drawn) the results were DT40 TDP1 CPT 16µM*, DT40 TDP1 no CPT 21µM* and ALOX12 inh inconclusive.
`CCOc1cc(CN(CC(=O)NC2CCCCC2)C2CC2)ccc1OC(F)F` gave ALOX12 inh 3%.
For O=C(C1=C(Nc2ccc(N3CCCC3)c(Cl)c2)c2ccccc2S1(=O)=O)N1CCOCC1 the results were ALOX12 inh 0%.
`COc1ccc(CNC(=O)Cc2c(C)c3c(O)cc(C)cc3oc2=O)cc1OC` gave ALOX12 inh -19%.
Screening COc1ccc(C=Cc2cc(OC)c(OC)c(OC)c2)cc1O returned ALOX12 inh 4%.
`O=C(c1ccc(C(F)(F)F)cc1)N1CCN(S(=O)(=O)c2ccc3c(c2)OCCCO3)CC1` gave VP16 counter -4%, DT40 TDP1 CPT inconclusive, ELG1 repair inh inconclusive, DT40 TDP1 no CPT inconclusive, RORgamma inh 13µM* and ALOX12 inh 0%.
Screening COc1ccccc1-n1ccnc1SCC(=O)NC1CCCC1 returned VP16 counter 3%, DT40 TDP1 CPT 8%, ELG1 repair inh -9%, DT40 TDP1 no CPT -1%, RORgamma inh -6% and ALOX12 inh -11%.
Screening Cc1cccc2cc(CN(CC3CCCO3)S(=O)(=O)c3ccc(Cl)cc3)c(=O)[nH]c12 (stereo not drawn) returned ALOX12 inh 67%.
For Cc1ccc(-n2cc(CNCCCn3cccn3)c(-c3cccc(C)c3)n2)cc1 the results were VP16 counter -6%, DT40 TDP1 CPT 13µM*, ELG1 repair inh -10%, DT40 TDP1 no CPT 16µM*, RORgamma inh -35% and ALOX12 inh -22%.
CCOc1ccc(NC(=O)c2ccc(F)c(S(=O)(=O)N(CC)Cc3ccccc3)c2)cc1 was read as DT40 TDP1 CPT 15µM*, DT40 TDP1 no CPT 21µM* and ALOX12 inh inconclusive.
`Cc1ccccc1N=C/C=C1\N(C)c2ccccc2C1(C)C` gave VP16 counter 13µM*, DT40 TDP1 CPT 18µM*, ELG1 repair inh -20%, DT40 TDP1 no CPT 8.2µM*, RORgamma inh inconclusive and ALOX12 inh inconclusive.
For CCCN(CCC)S(=O)(=O)c1ccc(C(=O)Nc2nnc(CSC)o2)cc1 the results were VP16 counter 1.3µM*, DT40 TDP1 CPT inconclusive, ELG1 repair inh inconclusive, DT40 TDP1 no CPT inconclusive, RORgamma inh 0.89µM* and ALOX12 inh -9%.
CCn1ccnc1CN(C)C(=O)c1cc(COc2ccc(OC)c3ccccc23)on1 was read as VP16 counter 28µM*, DT40 TDP1 CPT 15µM*, ELG1 repair inh -5%, DT40 TDP1 no CPT inconclusive, RORgamma inh -81% and ALOX12 inh inactive.
